Screening results: PubChem BioAssay, National Center for Advancing Translational Sciences (NCATS)
PLK1 PBD inh – blocks phosphopeptide binding to human PLK1 polo-box domain | Potency, µM, inactives show max response, negative = inhibition, usual class: inhibitors | 360,000 compounds, 2.8% hits | Plk1 PBD binding of FITC phosphopeptide, fluorescence polarization | P53350; also: series mostly up to about 57 µM; % is scaled to controls: 0 for no effect and ±100 for the full control effect; nearly all actives have a fitted effect of over 65% in size
BAZ2B block – inhibitors of human BAZ2B bromodomain | Potency, µM (titrated, usually from 114 µM), inactives show at the top dose activity change, negative = inhibition, usual class: inhibitors | AID 504333 | 360,000 compounds, 4.4% hits | AlphaScreen BAZ2B-H3K14Ac peptide displacement | Q9UIF8; also: % is scaled to controls: 0 for no effect and ±100 for the full control effect; nearly all actives have a fitted effect of over 60% in size
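AlphaScreen luminescence quantifies BAZ2B engagement of H3K14Ac peptide; the protein and biotinylated peptide are both at 50 nM final, buffer PBS pH 7.4 with 0.01% Tween-20, all steps at room temperature.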
G9a block – blocks human histone lysine methyltransferase G9a. Q96KQ7. G9a H3K9 monomethylation, AlphaScreen, 2 h. Potency, µM (series often up to 102 µM), for the others: at the top dose activity, negative = inhibition, usual class: inhibitors. 350,000 compounds, 8.8% hits; also: % is scaled to controls: 0 for no effect and ±100 for the full control effect; nearly all actives have a fitted effect of over 75% in size
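G9a (20 nM) was preincubated 15 min with compound, then reacted 2 h at room temperature with 500 nM biotin-H3K9 peptide and 20 µM SAM. Monomethyl-H3K9 detected by AlphaScreen using anti-H3K9me1 antibody.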
HP1b chromo inh – blocks HP1-beta chromodomain binding to methylated histone tails | Potency, µM (highest dose often 114 µM), for inactives: top-dose activity change, negative = inhibition, usual class: inhibitors | AID 540317 | 390,000 compounds, 0.56% hits | AlphaScreen HP1-beta / biotin-H3K9me3 peptide binding; also: nearly all actives have a fitted effect of over 70% in size
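Compound inhibition of the preformed complex between 50 nM HP1-beta and 50 nM biotinylated H3K9me3 peptide was read by AlphaScreen. Buffer was PBS pH 7.4 with 0.01% Tween-20. Incubations ran 30 min at room temperature, with 10 ug/mL donor/acceptor beads.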
JMJD2A Tudor inh – blocks the human JMJD2A Tudor domain; O75164; AlphaScreen JMJD2A-Tudor / H3K4me3 peptide binding; Potency, µM (series often up to 114 µM), for inactives: top-dose activity change, negative = inhibition, hits mostly inhibitors; 390,000 compounds, 4.4% hits; AID 504339; also: % is scaled to controls: 0 for no effect and ±100 for the full control effect; nearly all actives have a fitted effect of over 50% in size
ALOX12 inh – blocks human arachidonate 12S-lipoxygenase; P18054; purified 12hLO, xylenol orange hydroperoxide absorbance; Potency, µM (highest dose often 108 µM), inactives show top-dose activity change, negative = inhibition, hits mostly inhibitors; 580,000 compounds, 1.1% hits; AID 1671190; also: % is scaled to controls: 0 for no effect and ±100 for the full control effect
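Purified human 12hLO at 150 nM in 25 mM Hepes, 0.01% Triton X-100, pH 7.0, preincubated 15 min at room temperature with compound. Reaction started with 40 uM arachidonic acid, 30 min at room temperature. Hydroperoxide measured by Fe-xylenol orange, 573/405 nm absorbance ratio.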
Active calls of the source: *; u = inconclusive; x = not tested or not shown; [ ] = dose if it differs, or a comment. Only some compounds are listed: those with a hit (about 9% of all), similar ones and a draw of the others. Calls follow the shape of the dose curve; as a rule, active = well fitted curve in the direction sought with a large enough effect; inconclusive = small, poorly fitted or top-dose-only effect, or another doubt; inactive = no such curve, though single readings can be large; an effect the other way counts as inactive or inconclusive. Potency is read from the fitted curve at half-maximal effect.

SMILES | PLK1 PBD inh | BAZ2B block | G9a block | HP1b chromo inh | JMJD2A Tudor inh | ALOX12 inh
O=C(c1csnn1)N1CCC2(CCCN(c3cccc(-c4ccccc4)c3)C2)CC1 | x | x | 12%[12.7 µM] | x | x | -5%[57.4 µM]
Cc1csc(/C(C#N)=C\c2ccc(OC(F)(F)F)cc2)n1 | x | x | x | x | x | -2%
COc1ccc(NC(=O)c2c(Nc3ccccc3)sc(C(=O)c3ccc(F)cc3)c2N)cc1 | -9% | u | u | -32% | 45µM* | 0%
N#Cc1ccc(CN2CCCC(c3nc(-c4cccnc4)no3)CCNC(=O)CC2)cc1 (stereo not drawn) | x | x | x | x | x | 11%
Cc1ccccc1C(OCCN(C(C)C)C(C)C)c1ccccc1 (stereo not drawn) | -6% | u | 28µM* | u | 0.89µM* | -16%
COc1cc(C(=O)Oc2cccc(Nc3ncnc4ccccc34)c2)cc(OC)c1OC | -3% | -2% | 26%[59 µM] | 18% | -27% | 6%
Clc1ccc(Cl)c(-c2nn3c(Cn4cnc5ccccc54)nnc3s2)c1 | -11% | x | x | 36% | -6% | 24%
COc1ccccc1N/N=C/c1ccc2c(c1)OCO2 | -24% | u | 7.1µM* | -23% | u | u
O=C(C[C@@H]1O[C@H](CNS(=O)(=O)c2ccccc2)[C@@H](O)[C@H]1O)Nc1ccccc1 | x | x | x | x | x | 22%[176 µM]
Cc1ccc(C(C(=O)NCc2ccco2)N(C(=O)Cn2nnc3ccccc32)c2ccccc2)o1 (stereo not drawn) | -16% | -8% | 45µM* | -19% | -34% | 59%
Clc1ccc(Nc2nc(N3CCOCC3)nc(N3CCOCC3)n2)cc1Cl | 6% | -30% | x | 5% | -7% | -26%
CCOC(=O)c1c(NC(=O)c2cc(=O)c3cc(C)cc(C)c3o2)sc(C)c1C | x | -4% | -5%[59 µM] | 19% | -6% | -26%
O=C(NC1CCCCCCC1)C1CCCN(S(=O)(=O)c2cnc[nH]2)C1 (stereo not drawn) | -4% | 0% | 7% | 53% | -6% | 35%
Cn1nnnc1SCC(=O)c1ccc(Br)s1 | u | 0% | x | 39% | -16% | 1%
Cc1cc2oc3c(c(=O)c2cc1C)C(c1ccc(C(C)C)cc1)N(CCCN1CCOCC1)C3=O (stereo not drawn) | -7% | 10% | 50µM* | 13% | u | 15%
O=C(Cn1cc(C(=O)c2ccncc2)c(=O)c2cc(F)ccc21)Nc1ccc(Cl)cc1 | x | -9% | -23%[59 µM] | 17%[57 µM] | -19% | u
Cc1c(C)c2cc(Cl)c(O)c(CN(C)C)c2oc1=O | -9% | -1% | -2%[12.7 µM] | -1% | 18µM* | -17%
CN1CCN(CCC(=O)N2c3ccccc3Sc3ccc(Cl)cc32)CC1 | -8% | 79µM* | u | -4% | u | u
O=C(CSc1ccccc1C(=O)O)Nc1ccc2c(c1)OCO2 | -12% | 10% | -5%[12.7 µM] | 23% | -6% | u
N/C(COc1ccc(Cl)cc1Cl)=N\O | -5% | 4% | -1% | 44% | -11% | 135%
Nc1nc2c(s1)CCc1ccccc1-2 | u | u | 10µM* | -31% | u | u
Cc1ccsc1/C=C/C1=NCCCN1C | -2% | -15% | -35%[2.33 µM] | 47% | -5% | u
CC[n+]1c(C)n(-c2ccccc2)c2ccc(C(=O)OC)cc21 | -2% | u | x | 27% | -2% | u
O=C(NCCOc1ccc(F)cc1)C1CCC(=O)N(CCCN2CCOCC2)C1 (stereo not drawn) | -7% | -1% | 14% | 52% | -17% | -12%
C=C1CCC[C@]2(C)C[C@H]3OC(=O)C(CNCC(OC)OC)[C@H]3CC12 (stereo partly drawn) | -1% | -16% | 79µM* | -11% | -22% | 7%
SMILES | PLK1 PBD inh | BAZ2B block | G9a block | HP1b chromo inh | JMJD2A Tudor inh | ALOX12 inh
CCOC(=O)CC1=C(C(=O)OCC)C(c2ccc(OC)cc2OC)C(C#N)=C(N)O1 (stereo not drawn) | -10% | -35% | 56µM* | 14% | -27% | -6%
CC(CCc1ccccc1)NC(=O)CN1CCSc2ccccc21 (stereo not drawn) | u | u | 32µM* | 79µM* | 56µM* | -97%
Cc1c(Cl)cccc1NC(=O)Nc1c(C)n(C)n(-c2ccccc2)c1=O | -4% | -1% | 79µM* | 38% | -2% | 4%
Cc1cccc(NC(=O)CN2CCSc3ccccc32)c1 | -11% | u | 45µM* | 31% | -24% | -2%
CC(=O)Nc1sc(-c2ccc(Cl)cc2)nc1-c1ccccc1 | -4% | 2% | -1% | 33% | 2% | 17%
CCCNC(=O)c1ccc2nc(-c3ccc(C)cc3)cc(OC)c2c1 | x | x | x | x | x | 4%
CCOc1ccc(Br)cc1S(=O)(=O)Nc1ccc(N2CCOCC2)cc1 | -4% | u | 11µM* | -7% | -18% | 0%
Cc1ccc(NC(=O)N2CCN(c3ccccn3)CC2)cc1 | 1% | 9% | 5%[59 µM] | 21% | -3% | 17%
NC1CCCN(Cc2ccccc2F)C1 (stereo not drawn) | x | x | x | x | x | 30%
Oc1ccc(N=Nc2ccc(Br)cc2)c(O)c1 | -4% | 25µM* | u | -9% | -34% | -18%
O=C(NNC(=O)c1cccs1)Nc1cccc(Cl)c1 | -7% | 12% | 17%[0.0925 µM] | 38% | -8% | 0%
COc1ccccc1N1CCN(C(=O)c2cc(-c3ccco3)on2)CC1 | -7% | -8% | 45µM* | 3% | u | u
Cc1ccccc1-c1nnc(-c2ccc(Cl)cc2)o1 | -11% | -2% | 6% | 12% | 4% | -8%
CN(CCCC(=O)Nc1ccc(Br)cc1F)S(=O)(=O)c1ccccc1 | -23% | 0% | 35µM* | 18% | 1% | u
CCCCNc1c(-c2ccc(SC(C)CC)c(OC)c2)nc2ccc(C)cn12 (stereo not drawn) | 1% | 50µM* | -5%[2.33 µM] | 7% | u | u
Cc1cc(C(=O)NC(C)CCc2ccccc2)ccc1[N+](=O)[O-] (stereo not drawn) | -14% | -8% | -40%[0.501 µM] | 21% | -24% | 0%
CCOC(=O)c1ccc(NC(=O)C2COc3ccccc3O2)cc1 (stereo not drawn) | -10% | 8% | -9% | 69% | 8% | 6%
O=C1Nc2ccccc2C1=O | -8% | x | x | 1% | -13% | 1%
